The source of these data is PubChem BioAssay (EPA / NIEHS).

“And” between values parts separate entries of the source, which are not always exact repeats. Identical values can stand only once. The source made the active and inactive calls. The calls were made as follows: active = hit-call score of the fitted dose curve at least 0.9, where 1 is the maximum; inactive = score below 0.9.

Chain of Apoptosis regulator Bcl-2 (Homo sapiens) (P10415 whole entry, looked up): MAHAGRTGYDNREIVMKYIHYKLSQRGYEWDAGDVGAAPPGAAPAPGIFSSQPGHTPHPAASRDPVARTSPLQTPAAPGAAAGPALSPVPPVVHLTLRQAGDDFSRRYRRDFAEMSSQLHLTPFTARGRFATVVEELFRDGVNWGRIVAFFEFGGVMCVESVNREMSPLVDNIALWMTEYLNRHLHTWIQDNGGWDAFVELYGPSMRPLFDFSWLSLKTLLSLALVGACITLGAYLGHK

Read-out in the experiment: Apoptosis regulator Bcl-2 (Homo sapiens) (UniProt P10415)
Put plainly: LTEA_HepaRG_BCL2: Life Technologies and Expression Analysis (LTEA) Assay for Bcl-2 gene using HepaRG (AID 2283475).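 Also: BCL2 transcript by TaqMan qRT-PCR normalised to ACTB GAPDH and POLR2A.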 Conditions: mRNA level, 48 h; actives raise or lower the signal. As to the method: LTEA_HepaRG is a cell based, multiplexed-readout assay that uses HepaRG, a human liver cell line, with measurements taken at 48 hours after chemical dosing on a 96-well plate.LTEA_HepaRG_BCL2 is one of 102 assay component(s) measured in the LTEA HepaRG cell culture assay. It is a marker of Cell proliferation, survival, death.Data from the assay component LTEA_HepaRG_BCL2 was analyzed into 1 endpoint. This assay endpoint, LTEA_HepaRG_BCL2, was analyzed with bidirectional fitting relative to DMSO as the negative control and baseline of activity. Using a type of inducible reporter, measures of mRNA induction for gain or loss-of-signal activity can be used to understand regulation of transcription factor activity. To generalize the intended target to other relatable targets, this assay endpoint is annotated to the cell cycle intended target family, where the subfamily is Cell proliferation, survival, death.
A total of 1060 chemcials from the ToxCast library were tested in eight-point concentration-response experiments. Cell culture and cytotoxicity assays were conducted at Thermo Fisher Scientific's Custom Services facility (Madison, WI). A single lot of human HepaRG cells (Thermo Fisher Scientific, Frederick, MD) was used for the cell culture experiments. 96-well format collagen type I coated plates of human HepaRG cells were prepared using established methods. Briefly, cryopreserved HepaRG cells were thawed, plated at a density of approximately 100,000 cells/well in HepaRG Thaw, Plate, and General Purpose media (HPRG770, Thermo Fisher Scientific), and incubated for 48 hours. 0.5% DMSO was selected as vehicle control to balance the requisite need of DMSO in HepaRG cultures to maintain differentiation (for example, baseline metabolism, proportions of hepatocytes vs. cholangiocytes), while enabling further hepatic receptor pathway activation (for example, PXR and CAR) in response to chemical exposure. 48 hours after plating, the culture medium was replaced with HepaRG Serum-Free Incudtion Media. Cells were exposed to each test chemical in duplicate and maintained in CO2 incubators for another 48 hours. Chemical plates were thawed to room temperature and 200x concentrations of treatment groups were prepared. 8-point conentration-reponse curves were made with the highest exposure at 100 uM, followed by half-log dilutions, all in 0.5% DMSO. Each test plate contained variouse controls, induction positive controls (1mM phenobarbital), cytotoxicity positive controls ([…] aflatoxin B1), vehicle controls (0.5% DMSO), and total lysis controls (0.5% DMSO). Cell morphology images were taken using an Essen IncuCyte FLR automated microscope, with six 96-well plates imaged in about 24 minutes. Images were captured and exported and JPEG files. Spent culture media was transfered to black-well plates for the LDH assay, and remaining media was sorted at -80 C for later use. Cells were treated with RLT buffer and frozen until shipped for gene expression analysis. Total RNA was isolated from the cell suspension in 75 uL of Buffer RLT (Qiagen, Germantown, MD 20874) by Quintiles/Expression Analysis (Durham, NC) using a custom isolation procedure. Total RNA from each plate well was transferred to a preamplification plate. Fluidigm's 96.96 Dynamic ArrayTM (Fluidigm, Amsterdam, the Netherlands) technology was used for gene expression analyses by quantitative reverse transcription polymerase chain reaction (qRT-PCR, performed by Quintiles/Expression Analysis, Durham, NC)89. Standard TaqManTM Assays (Applied Biosystems/ThermoFisher Scientific, Foster City, CA) were used to assess the expression of 93 genes selected based on their selectivity and sensitivity to important hepatic receptors known to be modulated by environmental chemicals; importance in human hepatocyte functionality; and hepatotoxicity. […]
What is called AC50 is the midpoint of the concentration-response curve, whichever way the signal moves. With `CCOC1Oc2ccc(OS(C)(=O)=O)cc2C1(C)C` (stereo not given), the AC50 was 82.1 µM (active). On to `CNC(=O)Oc1cccc(N=CN(C)C)c1`, for which the result was inactive.

As for `O=[N+]([O-])/N=C1\NCCN1Cc1ccc(Cl)nc1`, the outcome was inactive.

For `COP(=S)(OC)Oc1ccc(SC)c(C)c1`, the result was inactive. As to `CCC(C)Nc1c([N+](=O)[O-])cc(C(C)(C)C)cc1[N+](=O)[O-]` (stereo not given), the compound was called inactive. For `N#Cc1c(Cl)c(Cl)c(Cl)c(C#N)c1Cl`, the call was inactive.

In the case of `O=C(O)CCCOc1ccc(Cl)cc1Cl`, the compound was called inactive. With `CCCN(CCC)c1c([N+](=O)[O-])cc(C(F)(F)F)cc1[N+](=O)[O-]`, the call was inactive.

For `CCC(C)(NC(=O)c1cc(Cl)c(C)c(Cl)c1)C(=O)CCl` (stereo not given), the result was inactive. `CCOCN(C(=O)CCl)c1c(C)cccc1CC`: the compound was classed as inactive.

Consider `C[C@H]1[C@H](c2ccc(Cl)cc2)SC(=O)N1C(=O)NC1CCCCC1`, for which the AC50 is 76 µM (active). Regarding `O=S(=O)(O)C(F)(F)C(F)(F)C(F)(F)C(F)(F)C(F)(F)C(F)(F)C(F)(F)C(F)(F)F`, the concentration at half-maximal activity (AC50) was 50 µM (active) and 65.5 µM (active) and 48 µM (active). Turning to `CC(C)(C)C(O)/C(=C\c1ccc(Cl)cc1Cl)n1cncn1` (stereo not given), the half-maximal activity concentration (AC50) is 21.8 µM (active). Turning to `O=C(NC(=O)c1c(F)cccc1F)Nc1ccc(OC(F)(F)C(F)OC(F)(F)F)c(Cl)c1` (stereo not given), the compound was called inactive. Take `O=[N+]([O-])c1c(Cl)c(Cl)c(Cl)c(Cl)c1Cl`: the call was inactive. As to `Oc1ccc(Cl)cc1Cc1ccccc1`, the outcome was inactive.

For the compound `CN1CSC(=S)N(C)C1`, the compound was called inactive. Still for that read-out and setting: under `COP(=O)(OC)OC=C(Cl)Cl` stands “inactive”. Regarding `COP(=S)(OC)Oc1ccc([N+](=O)[O-])cc1`, the compound was classed as inactive. `O=C(O)C(F)(F)C(F)(F)C(F)(F)C(F)(F)C(F)(F)C(F)(F)C(F)(F)F`: the result was inactive. On to `O=C(O)COc1ccc(Cl)cc1Cl`, for which the outcome was inactive. On the same count and under the same terms, as for `CNC(=O)Oc1ccccc1OC(C)C`, the entry is “inactive”. On to `CCC(C)(C)C(=O)OC1=C(c2ccc(Cl)cc2Cl)C(=O)OC12CCCCC2`, for which the result was inactive. With `ClC1C(Cl)C(Cl)C(Cl)C(Cl)C1Cl` (stereo not given), the call was inactive.

With `CC(C)OC(=O)Nc1cccc(Cl)c1`, the outcome was inactive. For the compound `CC1(c2ccc(Oc3ccccc3)cc2)OC(=O)N(Nc2ccccc2)C1=O` (stereo not given), the concentration at half-maximal activity (AC50) was 9.6 µM (active). On to `N#CN`, for which the compound was called inactive. Take `Clc1ccccc1-c1nnc(-c2ccccc2Cl)nn1`: the compound was classed as inactive. As to `CCCN(CCOc1c(Cl)cc(Cl)cc1Cl)C(=O)n1ccnc1`, the AC50 was 28.9 µM (active). As to `CC1(C)C(C=C(Cl)Cl)C1C(=O)OC(C#N)c1ccc(F)c(Oc2ccccc2)c1` (stereo not given), the call was inactive. Same read-out and setting: as for `CC(C)(C)C(O)C(Oc1ccc(Cl)cc1)n1cncn1` (stereo not given), the entry is “inactive”; as for `CCc1ccc(C(=O)NN(C(=O)c2cc(C)cc(C)c2)C(C)(C)C)cc1`, “inactive”. `C#CCN1C(=O)COc2cc(F)c(N3C(=O)C4=C(CCCC4)C3=O)cc21`: the result was inactive. In the case of `CCN(CC)C(=O)SCc1ccc(Cl)cc1`, the compound was classed as inactive. For the compound `Cc1[nH]c(=O)n(C(C)(C)C)c(=O)c1Cl`, the compound was called inactive. Turning to `O=S1OCC2C(CO1)C1(Cl)C(Cl)=C(Cl)C2(Cl)C1(Cl)Cl` (stereo not given), the half-maximal activity concentration (AC50) is 84.7 µM (active).

With `CNC(=O)/C=C(\C)OP(=O)(OC)OC`, the result was inactive.

Turning to `CNC(=O)CSP(=S)(OC)OC`, the call was inactive. `O=C(Nc1ccccc1)Nc1cnns1`: the call was inactive. Turning to `Oc1cc(Cl)ccc1Oc1ccc(Cl)cc1Cl`, the result was inactive.
